Hits are enriched below; roughly 19% of the tested compounds scored in any of these assays.
KB-V1 cytotox: KB-V1 MDR subline cytotoxicity. AID 1347076. KB-V1 MDR cells viability, CellTiter-Glo, 72 h. hit rate 3.4% among 400,000. Potency, µM (doses to about 46.1 µM), hits mostly cytotoxic; also: nearly all actives have a fitted effect of over 60% in size
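qHTS viability screen in drug-selected KB-V1 MDR cells: 72 h compound treatment at 37 degrees C, ATP luminescence end point.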
TDP1 cell CPT: growth inhibition of DT40 Tdp1-/-;hTDP1 cells with camptothecin (screen for TDP1 inhibitors); Potency, µM (top dose mostly 46.2 µM), for the others: top-dose activity change, negative = growth inhibition, hits mostly inhibitors; chicken DT40 Tdp1-/-;hTDP1 cells + 20 nM CPT, ATP luminescence, 48 h; hit rate 12% among 420,000; also: nearly all actives have a fitted effect of over 55% in size
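Cell growth measured by CellTiter-Glo luminescence after a minimum 48 h, 37 C compound exposure with 20 nM CPT in Tdp1-knockout DT40 cells stably expressing hTDP1, seeded 400/well; qHTS titration format.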
HT1080NT lethal: kills 2HG-producing HT-1080-NT fibrosarcoma cells. HT-1080-NT fibrosarcoma viability, CellTiter-Glo ATP luminescence, 48 h. Potency, µM (series often up to 46.1 µM), for inactives: at the top dose activity, negative = less viability, actives largely listed as cytotoxic. hit rate 1.6% among 360,000. AID 686970;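 also: NT is the 2HG producing partner of a matched IDH1 knockdown line; 0% = DMSO-treated cells and -100% = media-only wells without cells; nearly all actives have a fitted effect of over 55% in size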
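750 cells/well, RPMI + 5% FBS; 2 h settle, compound pin-transfer, 48 h at 37 degrees C. CellTiter-Glo 10 min RT, luminescence. Normalized to DMSO and media-only wells.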
DT40 TDP1 no CPT: qHTS for Inhibitors of human tyrosyl-DNA phosphodiesterase 1 (TDP1): qHTS in cells in absence of CPT; hit rate 15% among 420,000; DT40 Tdp1-/- hTDP1 cells, no CPT, ATP luminescence, 48 h; Potency, µM (series often up to 46.2 µM), for inactives: at the top dose activity change, negative = growth inhibition, most hits filed as inhibitors; also: nearly all actives have a fitted effect of over 55% in size
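Camptothecin absent (DMSO only). Human TDP1-complemented DT40 knockout cells, 400 cells/well, 37 °C for minimum 48 hr; ATP measured via CellTiter-Glo, 30 min dark incubation, luminescence.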
HT1080 IDH1KD tx: HT-1080 IDH1 knockdown cell toxicity (counter line); hit rate 2% among 360,000; HT-1080 IDH1 knockdown viability, ATP luminescence, 48 h; AID 686971; Potency, µM (doses to about 46.1 µM), inactives show at the top dose activity, negative = toxicity, most hits filed as cytotoxic;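 also: 0% = DMSO wells and -100% = cell-free medium wells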
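Luminescent ATP read-out (CellTiter-Glo, 10 min at room temperature) after 48 h compound exposure at 37 °C gave viability of IDH1-knockdown HT-1080 cells. Activity was normalised to DMSO and cell-free wells, then fitted as concentration-response curves.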
KB-3-1 tox: KB-3-1 parental cell cytotoxicity. Potency, µM (titrated, usually from 46.1 µM), usual class: cytotoxic. hit rate 1.4% among 400,000. KB-3-1 viability, CellTiter-Glo ATP luminescence, 72 h; also: nearly all actives have a fitted effect of over 60% in size
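Parental KB-3-1 viability, qHTS format: 72 h compound exposure, 37 °C; CellTiter-Glo; media-only wells and DMSO plates as controls; concentration-effect fits on corrected data.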
Numbers without * were called inactive; i = inactive; ? = inconclusive; . = no result given; ! = not confirmed by another sample; [ ] = another dose, or the depositor's remark. Calls follow the shape of the dose curve; as a rule, active = well fitted curve in the direction sought with a large enough effect; inconclusive = small, poorly fitted or top-dose-only effect, or another doubt; inactive = no such curve, though single readings can be large; an effect the other way counts as inactive or inconclusive. Unless noted, % is scaled to controls: 0 for no effect and ±100 for the full control effect; potency is read from the fitted curve at half-maximal effect.

SMILES	KB-V1 cytotox	TDP1 cell CPT	HT1080NT lethal	DT40 TDP1 no CPT	HT1080 IDH1KD tx	KB-3-1 tox
COc1ccc(-c2ccc(-c3nc4c(c(=O)[nH]c(=O)n4Cc4ccccc4)n3C)o2)c([N+](=O)[O-])c1	i	?	-1.3%	25.9µM*	-0.2%	?
CCCCOc1ccc(C(=O)NCCS(=O)(=O)N2CCN(c3ccccc3OC)CC2)cc1	.	5.8µM*	.	7.31µM*	.	.
Cc1cccc(NC(=O)c2nc[nH]c2C(=O)N2CCN(c3ccccc3)CC2)c1	i	-6.5%	2.8%	-14.3%	9.4%	i
CCC(C)NC(=O)COc1ccc(OCc2ccccc2)cc1 (stereo not drawn)	i	?	8.7%	25.9µM*	14.1%	i
COC(=O)c1scc(C)c1NC(=O)c1ccc(Cl)cc1	i	-8.1%	1.3%	?	-0.2%	i
COc1ccc(C(C)(NC(C)=O)c2nc(-c3ccc(F)cc3OC)cs2)cc1 (stereo not drawn)	i	14.6µM*	14.6%	13µM*	10.9%	i
O=S(=O)(c1ccccc1Cl)N1CCCC(c2nc(-c3cccnc3)no2)C1 (stereo not drawn)	7.31µM*	-12.2%	0.1%	-22.9%	-0.8%	i
CCOc1ccc(NC(=S)Nc2ccccc2C2CC2)cc1	i	5.8µM*	12.1%	4.11µM*	6.0%	i
COc1cc2c(cc1OC)-c1c(OC)c(OC)cc3ccnc(c13)C2=O	i	4.11µM*	-6.0%	4.11µM*	-8.9%	?
Cc1cccc(C)c1NC(=O)C1c2ccccc2OCC(=O)N1CCc1c[nH]c2ccccc12 (stereo not drawn)	i	-3.3%	-0.7%	-27.5%	1.2%	i
C1=C[C@@H]2CCN(Cc3ccccc3)Cc3cccc(c32)C1	i	-37.6%	0.7%	?	-7.2%	i
CN1CCn2c1nc(N1CCOCC1)nc2=O	i	2.6%	13.9%	-5.4%	11.2%	i
CCOc1cc(-c2ccc(OC(=O)c3ccccc3F)cc2)cc(=O)c2c(C)oc(C)c12	.	13µM*	.	13µM*	.	.
COc1cccc(/C=C2/CCC(CN(C)C)C2=O)c1 (stereo not drawn)	?	2.31µM*	?	2.31µM*	?	?
O=C(CCC(=O)N1CCOc2ccccc21)Nc1cc(F)ccc1F	i	?	2.2%	-25.3%	4.8%	i
COc1cc(NC(=O)c2ccccc2[N+](=O)[O-])ccc1NC(=O)c1cc2ccccc2o1	i	16.4µM*	-4.5%	8.2µM*	2.0%	i
Cc1ccc(Nc2c(-c3ccncc3)nc3ccc(C)cn23)cc1	i	16.4µM*	.	?	.	i
COc1cc2[nH]c(=O)n(Cc3ccc(C(=O)N4CCN(c5cc(Cl)ccc5C)CC4)cc3)c(=O)c2cc1OC	i	2.31µM*	.	5.17µM*	.	i
Cc1ccc(CCNC(=O)c2oc(=O)c3ccccc3c2-c2ccc(C)cc2)cc1	i	?	.	23.1µM*	.	i
CCC(CC)C(=O)N1CCc2cc(OC)c(OC)cc2C1COc1ccc2c(C)cc(=O)oc2c1 (stereo not drawn)	?	?	.	16.4µM*	.	i
O=C(NCC1CCCO1)C1CCN(S(=O)(=O)N2CCCC2)CC1 (stereo not drawn)	i	-0.4%	-14.4%	4.5%	-5.1%	i
Cc1cc(C)cc(OCC(=O)OC(C)C(=O)Nc2c(C)n(C)n(-c3ccccc3)c2=O)c1 (stereo not drawn)	i	-2.2%	0.4%	-2.9%	1.8%	i
O=C(c1ccccc1)N1N=C(C(F)(F)F)CC1(O)c1ccc(F)cc1 (stereo not drawn)	i	?	-19.3%	?	-7.8%	i
CCN(CC)CCNC(=O)c1ccc(NC(=O)c2ccc(Cl)c(S(=O)(=O)N3CCCCCC3)c2)cc1	i	?	?	?	20.6µM*	?
CC(C#N)(NC(=O)CN1CCN(S(=O)(=O)c2ccccc2Cl)CC1)C1CC1 (stereo not drawn)	i	-9.3%	-2.9%	10.6%	3.8%	i
SMILES	KB-V1 cytotox	TDP1 cell CPT	HT1080NT lethal	DT40 TDP1 no CPT	HT1080 IDH1KD tx	KB-3-1 tox
COc1cc(/C=C/C(=O)OCC(=O)NCc2cccs2)ccc1OCC#N	i	2.4%	-18.0%	-11.7%	-21.3%	i
CC(=O)O[C@@H]1[C@H](OC(=O)CC(C)C)c2c(ccc3ccc(=O)oc23)OC1(C)C	i	25.9µM*	7.0%	?	7.2%	i
O=[N+]([O-])c1ccc(O)c(C2=NNC(c3ccccc3F)C2)c1 (stereo not drawn)	?	23.1µM*	20.6µM*	16.4µM*	?	?
COc1cc2c(cc1OC)Cc1cc(OC)c(OC)cc1Cc1cc(OC)c(OC)cc1C2	.	-28.9%	.	-21.6%	.	.
CC(C)C(=O)Nc1cccc(-c2cnc3ccccc3n2)c1	13µM*	-17.8%	12.8%	-24.4%	-4.6%	i
CSc1ccccc1NC(=O)COC(=O)Cn1cc(C(F)(F)F)ccc1=O	i	?	11.5%	?	-4.9%	i
O=S(=O)(c1ccccc1Cl)N1CCCC1c1nc(-c2cccc(Cl)c2)no1 (stereo not drawn)	?	?	-13.4%	-14.2%	-14.3%	i
CC(C)C[C@@H](C=O)NC(=O)[C@H](CC(C)C)NC(=O)[C@H](CC(C)C)NC(=O)OCc1ccccc1	.	-6.6%	.	-12.2%	.	.
CCOc1ccc(-c2nnc(SCC(=O)Nc3cc(C)on3)o2)cc1	i	8.2µM*	2.2%	?	-23.1%	i
Cn1cnnc1SCC(=O)c1ccc2c(c1)NC(=O)CO2	i	19.4%	3.6%[9.24 µM]	13.7%	5.6%	i
Cc1cccc(NNC(=O)C(=O)NNc2cccc(C)c2)c1	i	20.5%	?	-24.1%	5.17µM*	?
Cc1nc(N/N=C/c2ccc(Br)cc2)cc(N2CCOCC2)n1	i	7.31µM*	-0.2%	?	-14.9%	i
COc1ccccc1-c1cc(C(=O)Nc2cc(Cl)ccc2O)no1	?	-7.1%	.	-16.9%	.	i
Cc1ccccc1NC(=S)N1CCN(c2ccccc2)CC1	?	-15.9%	2.2%	1.9%	5.7%	i
CCCCc1cc(C(=O)Cc2ccccn2)c(O)cc1O	i	-15.1%	9.8%	?	-4.5%	i
CCCCOc1ncnc2c1[nH]c1ccc(OCC)cc12	?	-17.6%	?	-17.8%	22.4%	i
Cc1ccc2c(c1)S/C(=C/c1ccc[n+](C)c1)N2CCO	?	3.26µM*	?	2.59µM*	?	?
